This note sets out measurements from PubChem BioAssay (NCI).

SMILES strings stand for the structures. The panel holds about 83,000 compounds, 20% with a hit somewhere; the sample as a whole holds those more often.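 Cells were grown in 96-well plates and exposed to the test compound at a single concentration for 48 hours; results are reported as percent growth, with values below 10 considered active.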 Values without a mark were called inactive. The source made the active and inactive calls.

Test systems include NCI-H23 lung; NCI-H226 lung; NCI-H322M lung; HOP-62 NSCLC; NCI-H460 lung; HOP-92 NSCLC; NCI-H522 lung; A549/ATCC NSCLC; 786-0 renal; COLO 205 colon.
Assay in all cases: NCI-60 one-dose screen, 48 h (100 = growth as untreated, 0 = no growth, -100 = all killed)
What all share (settings): 10 µM unless noted

Take `Oc1c(C(Nc2ccccc2)c2ccccc2)ccc2cccnc12` (configuration not stated): the growth was 51% with NCI-H23 lung; 33.2% in the assay with NCI-H226 lung; 46.4% in the assay with NCI-H322M lung; 24.1% with HOP-62 NSCLC; 20.7% in the assay with NCI-H460 lung; 19.9% in the assay with HOP-92 NSCLC. Also, the growth was 4.85% (active) in the assay with NCI-H522 lung, 37.3% in the assay on A549/ATCC NSCLC, 39.3% in the assay on 786-0 renal and 16.8% in the assay with COLO 205 colon.

Consider `O=C(NNc1ccccc1)OCc1ccccc1`, for which the growth was 103% in the assay with NCI-H23 lung; 97.7% in the assay with NCI-H226 lung; 67.6% in the assay with NCI-H322M lung; 100% with HOP-62 NSCLC; 79.5% in the assay on NCI-H460 lung; 82% in the assay with HOP-92 NSCLC. For the same compound, the growth is 82.1% in the assay on NCI-H522 lung, 70.7% in the assay with A549/ATCC NSCLC, 78.2% in the assay with 786-0 renal and 97.6% in the assay with COLO 205 colon.

As to `COC(=O)[C@]1(C)CCC[C@]2(C)c3ccc(C(C)C)cc3C(=O)[C@@H](Br)[C@@H]12`, the growth in the assay with NCI-H23 lung was 90.3%; with NCI-H226 lung it was 81.7%; in the assay with NCI-H322M lung it was 118%; with HOP-62 NSCLC, 94.3%; in the assay on NCI-H460 lung it was 106%; with HOP-92 NSCLC, 82.6%. The growth in the assay on NCI-H522 lung is 80.8%; in the assay with 786-0 renal it was 94.8%; in the assay with COLO 205 colon, 106%.

As for `CCC(C)(O)Cc1ccc(Cl)cc1` (configuration not stated), the growth in the assay on NCI-H23 lung is 109%; with NCI-H226 lung, 97.5%; in the assay on NCI-H322M lung, 100%; in the assay on HOP-62 NSCLC, 97.1%; in the assay on NCI-H460 lung it was 104%; with HOP-92 NSCLC it was 102%. Moreover, the growth with NCI-H522 lung is 99.5%; in the assay on A549/ATCC NSCLC it was 104%; in the assay with 786-0 renal it was 100%; in the assay on COLO 205 colon, 108%.

With `Nc1ccc(-c2ccc(N)c(S(=O)(=O)O)c2)cc1S(=O)(=O)O`, the growth was 112% in the assay on NCI-H23 lung; 119% in the assay on NCI-H226 lung; 116% with NCI-H322M lung; 101% with HOP-62 NSCLC; 117% with NCI-H460 lung; 74.4% in the assay with HOP-92 NSCLC. The growth in the assay with NCI-H522 lung was 125%; in the assay on A549/ATCC NSCLC it was 117%; in the assay with 786-0 renal, 106%; with COLO 205 colon, 114%.

As to `CC(=O)C1Cc2ccccc2C1=O` (configuration not stated), the growth in the assay on NCI-H23 lung is 95.4%; in the assay with NCI-H226 lung, 103%; in the assay on NCI-H322M lung, 89.5%; with HOP-62 NSCLC, 90.5%; with NCI-H460 lung, 111%; with HOP-92 NSCLC it was 105%. The growth in the assay with NCI-H522 lung was 122%; in the assay on A549/ATCC NSCLC, 106%; in the assay with 786-0 renal, 103%; in the assay on COLO 205 colon, 121%.

Turning to `COc1cc(/C=C/C(=O)CC(=O)/C=C/c2ccc(O)c(OC)c2)ccc1O`, the growth with NCI-H23 lung was 21.1%; in the assay on NCI-H226 lung, 88.1%; in the assay with NCI-H322M lung, 78.3%; with HOP-62 NSCLC, 40.9%; with NCI-H460 lung, 47.4%; in the assay on HOP-92 NSCLC, 71.9%. In addition, the growth with NCI-H522 lung is -22.5% (active); with A549/ATCC NSCLC, 63.8%; in the assay on 786-0 renal it was 16.7%; with COLO 205 colon, 86.3%.

`NC(=S)N/N=C\c1nccc2c(N)cccc12`: the growth in the assay on NCI-H23 lung is 15.6%; in the assay on NCI-H226 lung, -5.48% (active); with NCI-H322M lung, 4.54% (active); in the assay on HOP-62 NSCLC, -7.04% (active); in the assay on NCI-H460 lung, 3.27% (active); with HOP-92 NSCLC, 19.8%. Besides, the growth is 6.31% (active) with NCI-H522 lung and 14.2% in the assay on 786-0 renal.

In the case of `OC(c1cc(C23CC4CC(CC(C4)C2)C3)nc2c(Cl)cc(Cl)cc12)C1CCCCN1` (configuration not stated), the growth in the assay with NCI-H23 lung was -53.9% (active); in the assay with NCI-H226 lung, -69.4% (active); in the assay on NCI-H322M lung, -19.3% (active); in the assay with HOP-62 NSCLC, -88.6% (active); in the assay with NCI-H460 lung, -71.4% (active); with HOP-92 NSCLC, -80.7% (active). Besides, the growth in the assay with NCI-H522 lung was -81% (active); in the assay with A549/ATCC NSCLC, -74.6% (active); with 786-0 renal, -55% (active); in the assay with COLO 205 colon, -87.2% (active).

On to `COc1cc(/C=C2\SC(=S)N(/C=C/c3nc4ccccc4[nH]c3=O)C2=O)cc(OC)c1OC`, for which the growth in the assay on NCI-H23 lung is 69.7%; with NCI-H226 lung, 76.6%; in the assay with NCI-H322M lung it was 89.1%; in the assay on HOP-62 NSCLC, 65.8%; in the assay on NCI-H460 lung it was 92.1%; in the assay on HOP-92 NSCLC, 53.3%. For the same compound, the growth with NCI-H522 lung is 60.3%; in the assay with A549/ATCC NSCLC, 67.5%; in the assay with 786-0 renal, 76.6%; in the assay with COLO 205 colon, 101%.

In the case of `Cc1ccccc1NC(=O)Cc1csc2[n+]1C(=O)/C(=C/c1ccc([N+](=O)[O-])cc1)S2`, the growth in the assay on NCI-H23 lung was 93.1%; in the assay on NCI-H226 lung it was 91.1%; in the assay on NCI-H322M lung it was 103%; in the assay with HOP-62 NSCLC, 86.7%; in the assay on NCI-H460 lung, 104%; with HOP-92 NSCLC, 79.5%. For the same compound, the growth in the assay on NCI-H522 lung was 86.3%; with A549/ATCC NSCLC, 99.8%; in the assay on 786-0 renal it was 93.5%; with COLO 205 colon, 105%.

On to `CCCCCCCCCCCCCCCCSC(=NCC)NCC`, for which the growth with NCI-H23 lung is 39.4%; in the assay on NCI-H226 lung it was 85.7%; with NCI-H322M lung it was 17.4%; in the assay with HOP-62 NSCLC, 25.9%; with NCI-H460 lung, -83.9% (active); with HOP-92 NSCLC, -21.3% (active). In addition, the growth was 23.5% in the assay on NCI-H522 lung, -19.9% (active) with A549/ATCC NSCLC, 11.1% in the assay on 786-0 renal and -98.7% (active) in the assay on COLO 205 colon.

In the case of `CC(/C=N/NC(N)=S)Cc1ccc(C(C)C)cc1` (configuration not stated), the growth in the assay on NCI-H23 lung is 51%; with NCI-H226 lung, 66.6%; with NCI-H322M lung, 104%; in the assay with HOP-62 NSCLC, 89.1%; in the assay with NCI-H460 lung it was 82.8%; in the assay with HOP-92 NSCLC, 69.9%. Further, the growth in the assay with NCI-H522 lung was -26.6% (active); in the assay with A549/ATCC NSCLC, 89.5%; in the assay with 786-0 renal, 51%; with COLO 205 colon it was 68%.

For `COC(=O)Nc1nc2ccc(C3(c4ccc(F)cc4)OCCO3)cc2[nH]1`, the growth in the assay with NCI-H23 lung is 47.4%; in the assay with NCI-H226 lung, 63.9%; with NCI-H322M lung, 51.7%; in the assay on HOP-62 NSCLC it was 35.8%; in the assay with NCI-H460 lung, 10.4%; in the assay with HOP-92 NSCLC, 41.1%. The growth in the assay with NCI-H522 lung is -37.2% (active); with A549/ATCC NSCLC, 21.7%; with 786-0 renal, 51%; with COLO 205 colon, 0.171% (active).
